tim10-1 inh: growth inhibitors of tim10-1 mutant yeast, primary screen, luminescence, uHTS. AID 463190, 2010. inhibition, % at 20 µM. 330,000 compounds, 2.2% hits. S. cerevisiae tim10-1 ts strain growth, BacTiter-Glo, 24 h;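 active = inhibition of at least 40%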;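 also: mutant grown at 25 °C; 0% = DMSO wells with yeast and 100% = wells holding no yeast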
tim23-1 inh: growth inhibitors of tim23-1 mutant yeast, primary screen, luminescence, uHTS | S. cerevisiae tim23-1 growth, BacTiter-Glo luminescence, 24 h | inhibition, % at 20 µM | 330,000 compounds, 1.3% hits | AID 463212, 2010;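 active = growth inhibition of the mutant yeast at or above 50%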;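 also: temperature-sensitive mutant grown at 25 °C; plate controls were DMSO-treated mutant yeast for no effect and medium wells lacking yeast for full effect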
NALP1 yeast inh: NALP1 inflammasome inhibitors in reconstituted yeast, colorimetric, S. cerevisiae, triplicate retest; S. cerevisiae NALP1/ASC/caspase-1 growth, X-gal OD620, 72 h; inhibition, % at 10 µM; 280,000 compounds, 0.61% hits; in the data active = inhibition mostly above about 24%, no sharp cut-off; inactive = mostly below about 32%
SKKanGAS inh: S. pyogenes SKKanGAS growth inhibitors in kanamycin, primary screen, streptokinase expression inhibitor project, SKKanGAS strain, BacTiter-Glo luminescence; 6 h; inhibition, % at 7.5 µM; 300,000 compounds, 1.3% hits;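 active = mean replicate score, as percent of positive control median, at least 50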;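 also: strain carries kanamycin resistance gene driven by streptokinase promoter and grows in 40 µg/ml kanamycin; loss of luminescence reflects streptokinase promoter inhibition or plain growth inhibition; 0% = median of DMSO wells and 100% = positive control at its reference dose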
TIM10 inh: growth inhibitors of isogenic TIM10 control yeast, primary screen, counter-screen for tim10-1 yeast inhibitor project, luminescence, uHTS; S. cerevisiae TIM10 strain growth, BacTiter-Glo luminescence, 24 h; inhibition, % at 10 µM; 330,000 compounds, 1.4% hits; AID 463195, 2010;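 active = inhibition of 40% or more at the single tested concentration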;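 also: wild-type TIM10 isogenic control strain grown at permissive 25 °C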
PfHsp90 set2: growth inhibition of PfHsp90-expressing yeast, primary screen, antimalarial PfHsp90 inhibitor project, S. cerevisiae, BacTiter-Glo luminescence, single point, set 2. BacTiter-Glo ATP, 48 h; yeast lacking PDR1 and PDR3 efflux regulators. inhibition, % at 9.4 µM. 310,000 compounds, 0.32% hits. AID 504621, 2011;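 active = every replicate shows inhibition above about 80%, whatever the replicate mean, limit read from the data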;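 also: 0% = DMSO neutral controls and 100% = 20 µM radicicol positive controls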
tim10-1 conf: growth inhibitors of tim10-1 mutant yeast, confirmation, single concentration, luminescence, S. cerevisiae. shares compounds with tim10-1 inh. S. cerevisiae tim10-1 ts strain growth, BacTiter-Glo, 24 h. inhibition, % at 20 µM. 7,400 compounds, 56% hits;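 active = inhibition of yeast growth at or above a set limit in either of two repeat tests at 20 µM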;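 also: tim10-1 mutant grown at permissive 25 °C to find synthetic lethal compounds; 0% = DMSO yeast wells and 100% = medium wells without yeast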
tim10 confirm: growth inhibitors of wild-type TIM10 yeast, confirmation, counter-screen for tim10-1 synthetic lethality project, single concentration, luminescence, S. cerevisiae. shares compounds with TIM10 inh. S. cerevisiae tim10 strain growth, BacTiter-Glo luminescence, 24 h. inhibition, % at 10 µM. 4,600 compounds, 63% hits;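 active = inhibition of yeast growth at or above a set limit in either of two replicates at 10 µM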;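 also: this counterscreen used the strain with wild-type TIM10; 0% = yeast with DMSO and 100% = medium wells lacking yeast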
* hit, by the source's call; ! = a repeat was not active. An excerpt weighted towards active compounds, which were near 4.8% of everything screened.

How did Cc1cc2cc(C)c(NCCNC(=O)c3ccccc3Cl)nc2cc1C do in these assays?
tim10-1 inh: 42*; tim23-1 inh: 33; NALP1 yeast inh: 18; SKKanGAS inh: -1; TIM10 inh: 44*; PfHsp90 set2: 18; tim10-1 conf: 30; tim10 confirm: 26

How did O=C(CCl)N(c1ccc(Cl)cc1)c1c[nH]c2ccccc12 do in these assays?
tim10-1 inh: 44*; tim23-1 inh: 40; NALP1 yeast inh: 21; SKKanGAS inh: 17; TIM10 inh: 41*; PfHsp90 set2: 15; tim10-1 conf: 36*; tim10 confirm: 28*

How did Cc1ccc2c(c1)sc(-c1ccc(N(C)C)cc1)[n+]2C do in these assays?
tim10-1 inh: 70*; tim23-1 inh: 48; NALP1 yeast inh: 20; SKKanGAS inh: 1; TIM10 inh: 85*; PfHsp90 set2: 13; tim10-1 conf: 74*; tim10 confirm: 82*

How did O=c1c(O)c(-c2cccs2)oc2ccccc12 do in these assays?
tim10-1 inh: 42*; tim23-1 inh: 15; NALP1 yeast inh: 50; SKKanGAS inh: 76*; TIM10 inh: 65*; PfHsp90 set2: -57; tim10-1 conf: 35*; tim10 confirm: 71*

Results for N#C/C(=C\c1ccc([N+](=O)[O-])o1)C(=O)Nc1ccc(F)cc1 ?
tim10-1 inh: 55*; tim23-1 inh: -107; NALP1 yeast inh: 13; SKKanGAS inh: 6; TIM10 inh: 79*; PfHsp90 set2: 106*; tim10-1 conf: 47*; tim10 confirm: 96*

How did Cc1cc(C(=O)CCl)c(C)n1CCc1ccc(F)cc1 do in these assays?
tim10-1 inh: 21; tim23-1 inh: 49; NALP1 yeast inh: -18; SKKanGAS inh: -2; TIM10 inh: 28; PfHsp90 set2: -61

Results for c1ccc2sc(Nc3nc4cc5c(cc4s3)OCO5)nc2c1 ?
tim10-1 inh: 19; tim23-1 inh: 15; NALP1 yeast inh: -3; SKKanGAS inh: -33; TIM10 inh: 28; PfHsp90 set2: -6

What do the screens show for `CC1CCCN(c2nc(-c3cccnc3)nc3scc(-c4ccccc4)c23)C1` (stereo not given)?
tim10-1 inh: 21; tim23-1 inh: 16; NALP1 yeast inh: 22; SKKanGAS inh: 39; TIM10 inh: 16; PfHsp90 set2: -7

What do the screens show for `Cc1ccc(Nc2nnc(SCC(=O)c3ccc(Br)s3)s2)c(C)c1`?
tim10-1 inh: 43*; tim23-1 inh: 38; NALP1 yeast inh: 24; SKKanGAS inh: 29; TIM10 inh: 46*; PfHsp90 set2: -19; tim10-1 conf: 34*; tim10 confirm: -7

How did CC(C)CC(=O)NC(=S)Nc1ccc(Cl)cn1 do in these assays?
tim10-1 inh: 43*; tim23-1 inh: 50; NALP1 yeast inh: 8; SKKanGAS inh: -11; TIM10 inh: 47*; PfHsp90 set2: 40; tim10-1 conf: 38*; tim10 confirm: 40*

What do the screens show for `Cc1cc2c3c(c1)C1(SCC(=O)N1c1ccc(F)cc1)C(=O)N3C(C)(C)CC2C` (stereo not given)?
tim10-1 inh: 48*; tim23-1 inh: 45; NALP1 yeast inh: 0; SKKanGAS inh: 6; TIM10 inh: 42*; PfHsp90 set2: 7; tim10-1 conf: 40*; tim10 confirm: 41*

Results for COc1ccc2c(c1OC)C(=O)OC2C1c2c(cc3c(c2OC)OCO3)CCN1C (stereo not given) ?
tim10-1 inh: 19; tim23-1 inh: 20; NALP1 yeast inh: 27; SKKanGAS inh: -5; TIM10 inh: 6; PfHsp90 set2: -2

What do the screens show for `Cc1ccc(C)c(NC(=S)NCCc2ccc(F)cc2)c1`?
tim10-1 inh: 33; tim23-1 inh: 24; NALP1 yeast inh: 9; SKKanGAS inh: 2; TIM10 inh: 35; PfHsp90 set2: -17

What do the screens show for `CCC(C)C(=O)Nc1nc(C)c(-c2csc(Nc3ccc(Cl)cc3)n2)s1` (stereo not given)?
tim10-1 inh: 40*; tim23-1 inh: 41; NALP1 yeast inh: 11; SKKanGAS inh: 22; TIM10 inh: 44*; PfHsp90 set2: -14; tim10-1 conf: 24; tim10 confirm: 30

What do the screens show for `CC1=NN(C(=O)Cn2ccc([N+](=O)[O-])n2)C(O)(C(F)(F)F)C1` (stereo not given)?
tim10-1 inh: 6; tim23-1 inh: 11; NALP1 yeast inh: 29; SKKanGAS inh: 4; TIM10 inh: -18; PfHsp90 set2: -45

Results for CCOc1ccc2c(c1)c1nnc(SCC3CCCO3)nc1n2C (stereo not given) ?
tim10-1 inh: 46*; tim23-1 inh: 23; NALP1 yeast inh: -6; SKKanGAS inh: 7; TIM10 inh: 44*; tim10-1 conf: 30*; tim10 confirm: 47*

How did COc1ccc(NS(=O)(=O)c2ccc3oc4ccccc4c3c2)cn1 do in these assays?
tim10-1 inh: 44*; tim23-1 inh: 46; NALP1 yeast inh: -1; SKKanGAS inh: -5; TIM10 inh: 24; PfHsp90 set2: -23; tim10-1 conf: 36*

Results for Cn1c(=O)n(Cc2ccccc2)c(=O)c2c1nc1n2CCCN1CCc1ccccc1 ?
tim10-1 inh: 43*; tim23-1 inh: 42; NALP1 yeast inh: -4; SKKanGAS inh: 6; TIM10 inh: 47*; PfHsp90 set2: 52; tim10-1 conf: 41*; tim10 confirm: 34*

Results for COc1ccccc1C1CC(=O)Oc2cc(C)cc(C)c21 (stereo not given) ?
tim10-1 inh: 17; tim23-1 inh: 42; TIM10 inh: 1; PfHsp90 set2: 3

What do the screens show for `CCOc1ccc(N2C(=O)CC(Sc3n[nH]c(-c4ccccc4)n3)C2=O)cc1` (stereo not given)?
tim10-1 inh: 51*; tim23-1 inh: 23; NALP1 yeast inh: 37*; SKKanGAS inh: -1; TIM10 inh: 57*; PfHsp90 set2: 31; tim10-1 conf: 53*; tim10 confirm: 36*

How did CSc1ccc(S(=O)(=O)NCc2ccc(Cl)cc2Cl)cc1 do in these assays?
tim10-1 inh: 47*; tim23-1 inh: 40; NALP1 yeast inh: 7; SKKanGAS inh: -5; TIM10 inh: 46*; PfHsp90 set2: 1; tim10-1 conf: 39*; tim10 confirm: 39*

How did CCOC(=O)c1c(C)oc2c1c(C(c1cccnc1)N1CCN(C)CC1)c(O)c1ccccc12 (stereo not given) do in these assays?
NALP1 yeast inh: 9
